Molecules are shown by their SMILES. Results filed as inconclusive are left out. Active and inactive are the calls of the source. Unless noted, the call rests on the fitted dose curve; in most records, active means well fitted inhibition curve with a large enough effect; inconclusive means small, poorly fitted or top-dose-only effect; inactive means flat fitted curve, though single readings scatter.

We go through 15 compounds from PubChem BioAssay (NCATS).

The nature of test [1]: qHTS drug screen for cell cycle checkpoint inhibitors in PARPi-resistant BRCA-mutant ovarian cancer cell lines. (AID 1963452; calls by dose curve). The conditions noted are these: PEO1/OlaR viability, CellTiter-Glo luminescence, 96 h; for Z-AUC: stronger effect = lower value. The procedure, abridged:
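PEO1, PEO4 and PEO1/OlaR ovarian cancer cells, 600 per well, exposed 96 h at 37C to a dilution series. Viability read by CellTiter-Glo luminescence, normalized to DMSO and empty wells; activity summarized as Z-AUC.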

Test [2] can be described thus: qHTS profiling for inhibitors of Plasmodium falciparum proliferation (AID 504749). Further: nearly all actives have a fitted effect of over 60% in size.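 On activity, negative = inhibition: 0% = DMSO vehicle and full inhibition = artemisinin control.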 Conditions: P. falciparum in erythrocytes, SYBR Green DNA, 72 h. The procedure, abridged:
(§1)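 In a 72 h erythrocytic culture (37 C, humidified, 5% CO2) at 2.5% hematocrit and 0.3% starting parasitemia, compounds were tested; SYBR Green I in detergent lysis buffer stained parasite DNA overnight.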
(In general: qHTS replaces the single test concentration by a dilution series.)

A further test relates to 3D7. Described as above. Conditions: P. falciparum in erythrocytes, SYBR Green DNA, 72 h; series mostly up to 28.7 µM. In a few lines:
as §1

For a further test, the system named is 7G8. The description is as above. The conditions noted are these: P. falciparum in erythrocytes, SYBR Green DNA, 72 h; series mostly up to 28.7 µM. In a few lines:
as §1

The test system of the next test is AA1029. The test is described as above. The conditions noted are these: P. falciparum in erythrocytes, SYBR Green DNA, 72 h; series mostly up to 28.7 µM. The procedure, abridged:
as §1

The test system of a further test is AS120. Described as above. The conditions noted are these: P. falciparum in erythrocytes, SYBR Green DNA, 72 h; series mostly up to 28.7 µM. In a few lines: as §1
A further test concerns ATS189. Described as above. Conditions: P. falciparum in erythrocytes, SYBR Green DNA, 72 h; series mostly up to 28.7 µM. The procedure, abridged:
as §1

The next test concerns ATS95. The description is as above. Conditions: P. falciparum in erythrocytes, SYBR Green DNA, 72 h; series mostly up to 28.7 µM. The procedure, abridged: as §1
A further test has as its system C2A. The description is as above. The conditions noted are these: P. falciparum in erythrocytes, SYBR Green DNA, 72 h; series mostly up to 28.7 µM. The procedure, abridged: as §1
For a further test, the system named is CP185. The test is described as above. Conditions: P. falciparum in erythrocytes, SYBR Green DNA, 72 h; series mostly up to 28.7 µM. The procedure, abridged: as §1
Test [3] can be described thus: qHTS for identification of novel therapeutic agents for treatment of microphthalmiaassociated transcription factor (MiT) renal cell carcinoma (RCC) (AID 1963991; calls by dose curve). Conditions: CellTiter-Glo, 48 h; for Potency: active = Z-AUC below -0.8 in all three lines; for z-score: stronger effect = lower value. In a few lines:
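Viability of three TFE3-fusion renal carcinoma lines measured by CellTiter-Glo after 48 h treatment with each of 1912 compounds at 11 concentrations. Responses scaled between DMSO (100%) and empty wells (0%) before curve fitting.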

Where [4] appears, read: measured here: PEO1 parental Z-AUC.
Setting [5] is: at 28.7 µM (top of the series), parasite line A.
Where [6] appears, read: at 28.7 µM (top of the series), parasite line B.
[7] abbreviates: TFE3-RCC UOK109 viability, measured here: UOK109 Z-AUC.
Setting [8] is: TFE3-RCC viability, measured here: UOK124 Z-AUC.
Where [9] appears, read: TFE3-RCC viability, measured here: UOK145 Z-AUC.
Potency means the concentration at half of the fitted maximal effect.

With `COc1cc2c(cc1OC)CC(=O)N(CCCN(C)C[C@H]1Cc3cc(OC)c(OC)cc31)CC2`, the results for the Z-AUC in [1], in [1] (setting [4]) and in test [1] (measured here: PEO4 Z-AUC) were 0.967 (inactive), 0.523 and 0.443, respectively. The activity, negative = inhibition in test [2] (setting [5]) was -2.12% (inactive); in test [2] (setting [6]), -3.25% (inactive). Also, the Potency entry in the test with 3D7, in the test on AA1029, in the test on AS120, in the test on ATS189, with ATS95 and in the test with C2A was “inactive” in each case. For the same compound, the Potency with 7G8 is 11.2 µM (active). For the same compound, in the test with CP185, the compound was classed as inactive.

On to `CN(C)CCN(C)C(=O)c1ccc(NC(=O)Nc2ccc(-c3nc(N4CCOCC4)c4ccn(CC(F)(F)F)c4n3)cc2)cc1`, for which the Z-AUC in test [1] was -1.1 (inactive); in test [1] (setting [4]), -1.35; in test [1] (measured here: PEO4 Z-AUC) it was -1.82. Moreover, in test [3] (TFE3-RCC UOK109 viability), the Potency was 1.32 µM (active). In addition, the z-score in test [3] (setting [7]) was -2.71; in test [3] (setting [8]) it was -3.06; in [3] (setting [9]), -1.67.

Turning to `C=CC[N+]1([C@H]2C[C@H]3[C@@H]4CC[C@H]5C[C@H](O)[C@@H](N6CCOCC6)C[C@]5(C)[C@@H]4CC[C@]3(C)[C@H]2OC(C)=O)CCCC1`, the z-score in [3] (setting [7]) was 0.798; in test [3] (setting [8]), 0.675; in test [3] (setting [9]) it was 0.368.

On to `CCC[C@H](Nc1nc(-c2ccc(NC(=O)NCC)c(OC)c2)ncc1C)c1cccnc1`, for which the Potency in test [1] was 0.0087 µM (active); in test [3] (TFE3-RCC UOK109 viability) it was 0.0372 µM (active). Further, the values for the Z-AUC in [1] (setting [4]) and in [1] (measured here: PEO4 Z-AUC) were -2.97 and -3.47, respectively. Further, the figures for the z-score in test [3] (setting [7]), in test [3] (setting [8]) and in [3] (setting [9]) were -2.33, -3.81 and -2.31, respectively.

In the case of `COc1cc(CNC(=O)CCCCC=CC(C)C)ccc1O`, the z-score was 0.273 in test [3] (setting [7]), 0.406 in test [3] (setting [8]) and 0.0429 in test [3] (setting [9]).

As for `O=C(O)c1nc(=O)[nH]c(=O)[nH]1`, the Z-AUC in test [1] was 0.306 (inactive); in test [1] (setting [4]) it was -0.133; in test [1] (measured here: PEO4 Z-AUC), -0.258. Also, the results for the z-score in test [3] (setting [7]), in test [3] (setting [8]) and in [3] (setting [9]) were 1.29, 0.587 and 1.2, respectively. Also, the results for the activity, negative = inhibition in test [2] (setting [5]) and in test [2] (setting [6]) were -16.8% (inactive) and -28.2% (inactive), respectively. Also, the Potency result in the test on 3D7, with 7G8, in the test on AA1029, in the test on AS120, with ATS189 and in the test on ATS95 was “inactive” each time. Also, the Potency entry in the test with C2A was “inactive”. For the same compound, the compound was called inactive in the test with CP185.

On to `O=C(O)C1=CO[C@@H](O[C@@H]2O[C@H](CO)[C@H](O)[C@H](O)[C@H]2O)[C@@H]2C(CO)=CC[C@H]12`, for which the results for the z-score in test [3] (setting [7]), in test [3] (setting [8]) and in [3] (setting [9]) were 0.598, 0.803 and 0.387, respectively.

As for `CC=C1C2C=C(C)CC1(N)c1ccc(=O)[nH]c1C2` (stereo not given), the z-score in [3] (setting [7]) is 0.936; in [3] (setting [8]), 0.297; in test [3] (setting [9]), 1.2.

With `CCCCCOC(=O)Nc1nc(=O)n([C@@H]2O[C@H](C)[C@@H](O)C2O)cc1F` (stereo not given in full), the results for the z-score in test [3] (setting [7]), in [3] (setting [8]) and in [3] (setting [9]) were 0.259, 0.348 and 0.317, respectively.

`N#CC(c1ccc(Cl)cc1)c1c(Cl)cc(-n2ncc(=O)[nH]c2=O)cc1Cl` (stereo not given): the values for the Z-AUC in [1], in [1] (setting [4]) and in test [1] (measured here: PEO4 Z-AUC) were -0.392 (inactive), -1.19 and -1.22, respectively. Also, the activity, negative = inhibition in test [2] (setting [5]) is -9.47% (inactive); in test [2] (setting [6]), -1.8% (inactive). The Potency entry in the test on 3D7, in the test on AA1029, in the test on AS120, in the test on ATS189, in the test with ATS95 and with C2A was “inactive” each time. In addition, the compound was called inactive with CP185.

In the case of `Nc1ccc(-c2ccc3ncc4ccc(=O)n(-c5cccc(C(F)(F)F)c5)c4c3c2)cn1`, the Z-AUC is -1.37 (inactive) in test [1], -2.21 in test [1] (setting [4]) and -1.55 in test [1] (measured here: PEO4 Z-AUC). Also, the Potency in test [3] (TFE3-RCC UOK109 viability) is 3.32 µM (active). The figures for the z-score in test [3] (setting [7]), in [3] (setting [8]) and in [3] (setting [9]) were -2.43, -4.62 and -4.33, respectively.

Consider `CN1CCN2c3ncccc3Cc3ccccc3C2C1` (stereo not given), for which the values for the Z-AUC in test [1], in [1] (setting [4]) and in test [1] (measured here: PEO4 Z-AUC) were -0.118 (inactive), -0.0867 and 0.472, respectively. The z-score was determined as 0.418 in test [3] (setting [7]), 0.445 in test [3] (setting [8]) and 0.581 in test [3] (setting [9]). The activity, negative = inhibition in [2] (setting [5]) was -2.79% (inactive); in test [2] (setting [6]) it was 7.38% (inactive). Further, the Potency result in the test with 3D7, with ATS189 and in the test with C2A was “inactive” each time. In the test with 7G8, the Potency was 11.2 µM (active). Further, the outcome in the test with CP185 was inactive.

In the case of `C=C1c2cccc(O)c2C(O)=C2C(=O)[C@@]3(O)C(O)=C(C(N)=O)C(=O)[C@@H](N(C)C)[C@@H]3[C@@H](O)[C@H]12`, the Z-AUC in [1] was -0.114 (inactive); in test [1] (setting [4]), -0.453; in [1] (measured here: PEO4 Z-AUC) it was -0.502. The figures for the z-score in [3] (setting [7]), in test [3] (setting [8]) and in test [3] (setting [9]) were 1.5, 0.336 and 0.104, respectively. In addition, the activity, negative = inhibition in [2] (at 12.8 µM (top of the series), parasite line A) was -22.9% (inactive); in test [2] (at 12.8 µM (top of the series), parasite line B), -19.4% (inactive). For the same compound, the Potency entry with 3D7, in the test with AA1029, in the test with AS120, in the test with ATS189, in the test on ATS95 and in the test with C2A was “inactive” each time. For the same compound, the compound was called inactive with CP185.

In the case of `CO[C@H]1C=CO[C@@]2(C)Oc3c(C)c(O)c4c(O)c(c(C=NN5CCN(C)CC5)c(O)c4c3C2=O)NC(=O)C(C)=CC=C[C@H](C)[C@H](O)[C@@H](C)[C@@H](O)[C@@H](C)[C@H](OC(C)=O)[C@H]1C`, the z-score in test [3] (setting [7]) stood at 2.16; in test [3] (setting [8]), 2; in test [3] (setting [9]) it was 1.3.

Take `O=C1NC(=O)C(c2cnc3ccccn23)=C1c1cn2c3c(cccc13)CN(C(=O)N1CCOCC1)CC2`: the Z-AUC in [1] was -1.3 (inactive); in test [1] (setting [4]), -1.91; in [1] (measured here: PEO4 Z-AUC) it was -0.9. Also, the Potency in test [3] (TFE3-RCC UOK109 viability) was 4.18 µM (active). In addition, the z-score is -1.6 in test [3] (setting [7]), -1.78 in test [3] (setting [8]) and -1.46 in [3] (setting [9]).
